Screening results from PubChem BioAssay.
In the library only some 7.5% were active in any assay of this set; here they are far more common.
TSHR antagonist – Antagonists of the Thyroid Stimulating Hormone Receptor: HTS campaign | TSHR-expressing cells, TSH-stimulated cAMP HTRF, 2 h; stronger effect = lower value | activity change, negative = inhibition, % at 11.5 µM | AID 504810, 2011 | 0.2% of 330,000 active;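 active = activity change below a set negative limit, meaning inhibition stronger than a set level, cut at about -70% in these data; inconclusive = activity change between two set negative limits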
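Competitive HTRF cAMP read-out (cryptate anti-cAMP antibody, cAMP-d2; 30 min, room temperature) in freshly harvested TSHR cells. Compounds added before TSH at EC80 (4nM final), followed by 2 hours' incubation at 37 deg C.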
ELG1 repair inh – qHTS screen for small molecules that inhibit ELG1-dependent DNA repair in human embryonic kidney (HEK293T) cells expressing luciferase-tagged ELG1; 2.3% of 330,000 active; HEK293T ELG1-luciferase reporter, luminescence, 16 h; DNA damage induced by 5-fluorouridine; Potency, µM (titrated, usually from 46.1 µM), actives largely listed as inhibitors; AID 504467, 2011; note: nearly all actives have a fitted effect of over 55% in size
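DMSO vehicle served as the neutral condition. Each well held 2,000 cells given 5-fluorouridine plus compound; after 16 hr at 37 °C/5% CO2, ONE-Glo was added and luciferase measured 30 min later.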
Gal4-VP16 FLuc – VP16 counterscreen qHTS for inhibitors of ROR gamma transcriptional activity; Drosophila S2 Gal4-VP16 UAS-luciferase, luminescence, 20 h; Potency, µM (doses to about 53.6 µM), most hits filed as inhibitors; 3.5% of 310,000 active; AID 2546, 2010;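 note: Gal4-VP16 expression switched on by copper sulfate through the metallothionein promoter; nearly all actives have a fitted effect of over 50% in size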
B2AR arrestin – qHTS assay of beta-arrestin-biased ligands of beta2-adrenergic receptor; Beta-2 adrenergic receptor (Homo sapiens), P07550; beta-arrestin recruitment to beta2AR, cell-based reporter; 0.02% of 330,000 active; Potency, µM (highest dose often 46.1 µM), most hits filed as activators; note: nearly all actives have a fitted effect of over 65% in size
Target sequence (P07550 whole entry, looked up): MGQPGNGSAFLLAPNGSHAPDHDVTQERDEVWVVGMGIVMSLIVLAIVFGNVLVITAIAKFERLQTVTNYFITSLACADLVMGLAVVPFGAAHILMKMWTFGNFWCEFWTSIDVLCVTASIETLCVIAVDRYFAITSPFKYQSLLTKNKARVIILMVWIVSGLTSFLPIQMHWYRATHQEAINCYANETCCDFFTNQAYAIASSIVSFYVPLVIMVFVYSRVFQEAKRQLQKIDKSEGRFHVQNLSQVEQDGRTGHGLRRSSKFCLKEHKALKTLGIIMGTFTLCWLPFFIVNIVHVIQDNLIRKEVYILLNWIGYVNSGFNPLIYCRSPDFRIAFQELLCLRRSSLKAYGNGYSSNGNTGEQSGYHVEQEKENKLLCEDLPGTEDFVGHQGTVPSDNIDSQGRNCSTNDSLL
RORg inh – qHTS for inhibitors of ROR gamma transcriptional activity; Nuclear receptor ROR-gamma (Mus musculus), P51450; Drosophila S2 Gal4-RORgamma UAS-luciferase reporter, 20 h; Potency, µM (top dose mostly 53.6 µM), usual class: inhibitors; 5.4% of 310,000 active; note: nearly all actives have a fitted effect of over 60% in size
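A Gal4/UAS one-hybrid system in insect cells: metallothionein-promoter Gal4–ROR gamma fusion plus Photinus luciferase reporter. Copper sulfate 700 uM final, 20 hr ambient incubation, luminescent detection after 10 min with reagent.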
Hits are given with their value; [ ] = another dose, or the depositor's remark. Unless noted, calls come from the whole dose curve; as a rule, active = well fitted curve in the direction sought with a large enough effect; inconclusive = small, poorly fitted or top-dose-only effect, or another doubt; inactive = no such curve, though single readings can be large; an effect the other way counts as inactive or inconclusive.

Results for CCOC(=O)N1CCN(C(=O)c2sc3nc(-c4ccc(F)cc4)cn3c2C)CC1 ?
TSHR antagonist: inactive; ELG1 repair inh: 20.6µM; Gal4-VP16 FLuc: inactive; B2AR arrestin: inactive; RORg inh: inactive

What do the screens show for `CCOC(=O)/C(=C\c1cccnc1)C(=O)c1cc(C(C)=O)c(Nc2ccccc2)s1`?
TSHR antagonist: inactive; ELG1 repair inh: inconclusive; Gal4-VP16 FLuc: 4.47µM; B2AR arrestin: inactive; RORg inh: 3.55µM

How did CC(C)c1ccc(NC(=S)NCCc2c[nH]c3ccccc23)cc1 do in these assays?
TSHR antagonist: inactive; ELG1 repair inh: inactive; Gal4-VP16 FLuc: inconclusive; B2AR arrestin: inactive; RORg inh: 10µM

What do the screens show for `O=C(NNC1OC(CO)C(O)C(O)C1O)c1cccc(Br)c1` (centres undefined)?
TSHR antagonist: inactive; ELG1 repair inh: inactive; Gal4-VP16 FLuc: inactive[10 µM]; B2AR arrestin: inactive; RORg inh: 11µM

What do the screens show for `COc1cc2cc(CN(Cc3cccs3)C(=S)Nc3ccc(C)cc3)c(=O)[nH]c2cc1OC`?
TSHR antagonist: inactive; ELG1 repair inh: 5.17µM; Gal4-VP16 FLuc: inconclusive; B2AR arrestin: inactive; RORg inh: inactive

How did COc1ccccc1CNc1ncnc2ccc(-c3ccoc3)cc12 do in these assays?
Gal4-VP16 FLuc: inactive; RORg inh: inactive

What do the screens show for `Cc1cc(C)c2ccc(N)nc2c1O`?
TSHR antagonist: inactive; ELG1 repair inh: inconclusive; B2AR arrestin: inactive; RORg inh: inactive[0.365 µM]

What do the screens show for `O=c1c2ccccc2[nH]c2ccccc12`?
TSHR antagonist: inactive; ELG1 repair inh: inactive; Gal4-VP16 FLuc: 20µM; B2AR arrestin: inactive; RORg inh: inconclusive

What do the screens show for `O=C(Nc1nc(-c2ccccc2)c(-c2ccccc2)o1)c1ccc(F)cc1`?
TSHR antagonist: inactive; ELG1 repair inh: inactive; Gal4-VP16 FLuc: 2.82µM; B2AR arrestin: inactive; RORg inh: 1.41µM

Results for Cc1nc2ccccc2c(=O)n1/N=C/c1ccco1 ?
TSHR antagonist: inactive; ELG1 repair inh: inactive; Gal4-VP16 FLuc: inactive; B2AR arrestin: inactive; RORg inh: inactive

Results for COC(=O)NC(c1cccc(C)c1)[C@@]1(C(=O)OC)CCCC1=O (some centres undefined) ?
Gal4-VP16 FLuc: inactive[10 µM]; RORg inh: inactive[10 µM]

What do the screens show for `Cc1cccc(C)c1OCC(=O)Nc1cccc(NC(=O)c2ccco2)c1`?
TSHR antagonist: inactive; ELG1 repair inh: 18µM; Gal4-VP16 FLuc: inactive; B2AR arrestin: inactive; RORg inh: inactive

Results for CN=C(Nc1cccnc1)c1ccccc1 ?
TSHR antagonist: inactive; ELG1 repair inh: inactive; Gal4-VP16 FLuc: inactive; B2AR arrestin: inactive; RORg inh: inactive

Results for Cc1ccc(C(=O)Nc2ccccc2N2CCOCC2)cc1S(=O)(=O)N1CCOCC1 ?
TSHR antagonist: inactive; ELG1 repair inh: inconclusive; B2AR arrestin: inactive

How did CCc1cc(-c2n[nH]c(C)c2-c2nc3ccccc3s2)c(O)cc1OCC(=O)NN do in these assays?
TSHR antagonist: inactive; ELG1 repair inh: inactive; Gal4-VP16 FLuc: inactive; B2AR arrestin: inactive; RORg inh: inactive

Results for COc1ccc(-c2nn(-c3ccccc3)cc2C(=O)NC(=S)N2CCOCC2)cc1OC ?
TSHR antagonist: inactive; ELG1 repair inh: 20.6µM; B2AR arrestin: inactive

What do the screens show for `CCN(CC(=O)NC1CCS(=O)(=O)C1)S(=O)(=O)c1ccc(Cl)cc1C(F)(F)F` (centres undefined)?
TSHR antagonist: inactive; ELG1 repair inh: inconclusive; B2AR arrestin: inactive

How did COc1cc(OC)c(C(=O)O/N=C(\N)c2ccccn2)cc1OC do in these assays?
TSHR antagonist: inactive; ELG1 repair inh: inactive; Gal4-VP16 FLuc: inactive; B2AR arrestin: inactive; RORg inh: inactive

Results for COc1ccccc1S(=O)(=O)Cc1ccc(C(=O)N2CCN(c3ccccc3)CC2)o1 ?
TSHR antagonist: inactive; ELG1 repair inh: 21µM; Gal4-VP16 FLuc: inactive; B2AR arrestin: inactive; RORg inh: inactive

How did C[C@H](NC[C@H](O)CP(=O)(O)Cc1ccccc1)c1ccc(Cl)c(Cl)c1 do in these assays?
Gal4-VP16 FLuc: inactive; RORg inh: inactive
